Cytotoxicity call data for 19 compounds are collected here from the antibiotic and cytotoxicity screens of Wong et al. (2023).

Out of some 39,000 compounds screened, about 3,300 (8.5%) were called active. The list comes from a sample in which actives are over-represented; it also holds similar structures and randomly drawn compounds.

In the assay the test system is HepG2. Description: cytotoxicity call (relative viability < 0.9). The note with it: 10 µM.
For `CC(C)NC(=O)Nc1ccc2c(c1)CC(=O)N([C@@H](C)CO)C[C@@H](C)[C@H](CN(C)S(=O)(=O)c1ccc(Cl)cc1)O2`, the cytotoxicity call was “inactive”.
On to `C[C@@H]1CCCCO[C@@H](CN(C)S(=O)(=O)c2ccccc2)[C@H](C)CN([C@H](C)CO)C(=O)c2cc(NC(=O)Nc3cccc4ccccc34)ccc2O1`, for which the cytotoxicity call is “inactive”.
As for `Cc1ccc(S(=O)(=O)N(C)C[C@H]2Oc3ccc(NS(=O)(=O)c4cccs4)cc3CC(=O)N([C@H](C)CO)C[C@H]2C)cc1`, the entry is “inactive”; as for `C[C@H](CO)N1C[C@H](C)[C@@H](CN(C)C(=O)Nc2cccc3ccccc23)OCCCC[C@H](C)Oc2ccc(NC(=O)CCCN(C)C)cc2C1=O`, “inactive”; as for `CO[C@H]1CN(C)C(=O)c2ccc(NS(=O)(=O)c3cn(C)cn3)cc2OC[C@@H](C)N(Cc2cccc(F)c2)C[C@H]1C`, “inactive”.
For the compound `COCCOC(=O)N1C(=O)[C@@]2(c3cc(C#CC4(O)CCCCCC4)ccc31)[C@H](c1ccc(OCCO)cc1)N1[C@H](c3ccccc3)[C@H](c3ccccc3)OC(=O)[C@H]1[C@@H]2C(=O)N1CCCCCCC1`, the cytotoxicity call was “active”.
As for `COC1=C(OC)C(=O)C(CCCCCCCCCC[P+](c2ccccc2)(c2ccccc2)c2ccccc2)=C(C)C1=O`, the entry is “active”; as for `C[C@H]1CCCCO[C@@H](CN(C)C(=O)NC2CCCCC2)[C@@H](C)CN([C@@H](C)CO)C(=O)c2cc(NC(=O)Cc3ccccc3)ccc2O1`, “inactive”; as for `C[C@@H]1CN([C@H](C)CO)C(=O)c2cc(NC(=O)Nc3ccc(C(F)(F)F)cc3)ccc2O[C@H]1CN(C)Cc1ccc(C(=O)Nc2ccccc2N)cc1`, “inactive”.
Regarding `O=C(C[C@@H]1C[C@@H]2c3cc(NS(=O)(=O)c4ccc(F)cc4)ccc3O[C@@H]2[C@@H](CO)O1)NCCN1CCCCC1`, the cytotoxicity call was “inactive”.
In the case of `Cc1ccc2c(N)[nH]nc2n1` it was “inactive”; in that of `O=C(Nc1ccc(C(F)(F)F)cc1)Nc1ccc2c(c1)[C@H]1C[C@@H](CC(=O)N3CCc4ccccc4C3)O[C@H](CO)[C@H]1O2`, “active”.
In the case of `O=C1NC(=O)C(c2cnc3ccccn23)=C1c1cn2c3c(cc(F)cc13)CN(C(=O)N1CCCCC1)CC2` it was “active”.
On to `C[C@H](CO)N1C[C@H](C)[C@@H](CN(C)C(=O)NC2CCCCC2)OCCCC[C@H](C)Oc2ccc(NC(=O)Nc3ccc(C(F)(F)F)cc3)cc2C1=O`, for which the cytotoxicity call is “inactive”.
In the case of `Cc1cc(C)c(-c2ccc(NC(=O)[C@H](Cc3ccc(C(=O)NCCS(=O)(=O)O)cc3)c3ccc(-c4ccc(C(C)(C)C)cc4)cc3)cc2)c(C)c1` it was “active”.
`O=C(C[C@@H]1C[C@@H]2c3cc(NC(=O)C4CCOCC4)ccc3O[C@@H]2[C@H](CO)O1)NCc1ccc2c(c1)OCO2`: the cytotoxicity call was “inactive”.
In the case of `C[C@H]1CN([C@@H](C)CO)C(=O)c2cccc(NC(=O)c3ccncc3)c2O[C@H]1CN(C)S(=O)(=O)c1ccccc1`, the cytotoxicity call was “inactive”.
In the case of `COc1ccc(NC(=O)Nc2ccc3c(c2)C(=O)N([C@H](C)CO)C[C@H](C)[C@@H](CN(C)Cc2ccc(Cl)c(Cl)c2)OCCCC[C@@H](C)O3)cc1` it was “inactive”.
As for `C[C@@H]1CCCCO[C@H](CN(C)C(=O)Nc2cccc3ccccc23)[C@@H](C)CN([C@H](C)CO)C(=O)c2cc(NC(=O)Nc3cccc4ccccc34)ccc2O1`, the entry is “inactive”.
